Screening results: PubChem BioAssay, National Center for Advancing Translational Sciences (NCATS)
Compounds with a hit are over-represented: about 7.8% of the library has one in this group of screens.
Tau filament bind – binders of human tau filaments | P10636 | recombinant tau filaments, thioflavin S fluorescence, 15 h; filaments grown with octadecylsulfate alongside compound | Potency, µM (highest dose often 57.1 µM), inactives show at the highest dose activity change, negative = inhibition | hit rate 2% among 71,000 | AID 596;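 note: % is set by controls: 0 for no effect and ±100 for the full control effect; actives lower thioflavin S fluorescence by blocking filaments or displacing dye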
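ThS-based fibril read: tau 1 uM final, inducer ODS 30 uM final, 37 C for 15 h, ex 450/em 510 nm.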
Bst PK mod – modulators of Bacillus stearothermophilus pyruvate kinase; purified pyruvate kinase, luminescence ATP production; ribose 5-phosphate activator present at AC10; Potency, µM; hit rate 1.2% among 51,000; AID 361; in the data active = potency below about 11 µM; inconclusive = mostly about 12 µM to 25 µM;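 the screen sought inhibitors and activators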;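 note: scaled between full activation by ribose 5 phosphate and full inhibition by luteolin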
TSHR ag – activates the human thyroid stimulating hormone receptor | P16473 | HEK293-CNG-TSHR cells (CNG channel as cAMP sensor), membrane potential dye, cAMP | Potency, µM (doses to about 57.1 µM), for the others: top-dose activation, hits mostly activators | hit rate 0.48% among 73,000 | AID 926; active = well fitted activation curve with a large enough effect in the main read-out, with a control signal flat, not every such curve was filed as active; inconclusive = small, poorly fitted or top-dose-only effect, or a change in a side signal; inactive = no such curve, though single readings can be large or run the other way; % of control where 0% means no effect;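 note: the control signal comes from parental cells without the receptor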
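HEK 293 cells stably expressing TSHR and a cAMP-gated CNG channel; parental CNG-only cells as counterscreen. Cells preloaded 60 min with membrane potential dye plus 100 uM RO 20-1724, then compound 30 min; fluorescence read at 590 nm.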
Luciferase inh – blocks Photinus pyralis firefly luciferase activity. Potency, µM (titrated, usually from 57.1 µM), for inactives: at the highest dose activity change, negative = inhibition, actives largely listed as inhibitors. AID 411. purified firefly luciferase, luminescence, 8 min. hit rate 2.2% among 72,000. P08659; note: % is set by controls: 0 for no effect and ±100 for the full control effect; nearly all actives have a fitted effect of over 40% in size
Target sequence (P08659 whole entry, looked up): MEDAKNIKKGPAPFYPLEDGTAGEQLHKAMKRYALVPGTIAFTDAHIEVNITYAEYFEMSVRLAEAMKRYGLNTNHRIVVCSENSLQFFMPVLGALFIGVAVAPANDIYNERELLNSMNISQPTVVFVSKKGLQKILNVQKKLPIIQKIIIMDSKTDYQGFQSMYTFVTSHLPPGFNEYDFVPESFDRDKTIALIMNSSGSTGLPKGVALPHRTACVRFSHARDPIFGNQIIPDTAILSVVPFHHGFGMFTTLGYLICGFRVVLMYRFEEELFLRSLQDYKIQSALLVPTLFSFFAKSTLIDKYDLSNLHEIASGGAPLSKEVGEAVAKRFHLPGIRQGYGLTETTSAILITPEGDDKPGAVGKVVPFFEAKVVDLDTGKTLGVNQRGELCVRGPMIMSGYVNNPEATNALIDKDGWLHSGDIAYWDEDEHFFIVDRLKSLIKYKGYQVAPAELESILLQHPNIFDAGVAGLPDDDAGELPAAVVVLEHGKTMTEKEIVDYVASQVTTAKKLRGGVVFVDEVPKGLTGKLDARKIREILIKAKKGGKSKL
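Firefly luciferase (PKLight detection mix) with 10 uM ATP in pH 7.2 imidazole buffer (KCl, MgCl2, Tween 20, BSA). Compounds tested across a concentration series (qHTS). Luminescence read after 8 min at ambient temperature.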
HEK293 cAMP cs – counter-screen for TSHR agonists: cAMP increase in parental HEK293 | parental HEK293 CNG cAMP sensor, membrane potential fluorescence | Potency, µM (titrated, usually from 57.1 µM), for the others: at the highest dose activation, usual class: activators | hit rate 2.5% among 73,000 | AID 938; note: % of control where 0% means no effect; nearly all actives have a fitted effect of over 55% in size
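Counterscreen for endogenous-receptor signalling: CNG-channel HEK 293 cells report cAMP rise by membrane depolarization. After 60 min dye equilibration with 100 uM RO 20-1724, compounds incubated 30 min before bottom-read fluorescence at 590 nm.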
ALOX15 inhib – 15-hLO (ALOX15) enzyme inhibition; P16050; purified 15hLO-1, xylenol orange hydroperoxide absorbance; Potency, µM (highest dose often 57.1 µM), for the others: top-dose activity change, negative = inhibition, usual class: inhibitors; hit rate 1.4% among 74,000; note: % is set by controls: 0 for no effect and ±100 for the full control effect; nearly all actives have a fitted effect of over 55% in size
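Compounds were preincubated 15 min at room temperature with 40 nM purified human enzyme (25 mM Hepes pH 7.5, 0.01% Triton X-100); 50 uM arachidonic acid reacted 6 min. Fe-xylenol orange detection, 30 min, absorbance ratio 573/405 nm.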
Numbers without * were called inactive; i = inactive; ? = inconclusive; . = no result given; [ ] = dose if it differs, or a comment. Unless noted, calls come from the whole dose curve; as a rule, active = well fitted curve in the direction sought with a large enough effect; inconclusive = small, poorly fitted or top-dose-only effect, or another doubt; inactive = no such curve, though single readings can be large; an effect the other way counts as inactive or inconclusive. Potency is the fitted concentration of half-maximal effect.

SMILES	Tau filament bind	Bst PK mod	TSHR ag	Luciferase inh	HEK293 cAMP cs	ALOX15 inhib
O=C(COC(=O)c1cccs1)NCc1ccc2c(c1)OCO2	-24%	>57	5%	-3%	7%	-5%
Cc1ccc2c(c1)cc(C)c1nnc(SCC(=O)NCc3ccco3)n12	13%	4.2*	18%	1%	13%	-5%
CCn1c(COc2cccc(OC)c2)nnc1SCC(=O)Nc1ccccc1C(=O)OC	12%	>57	?	3%	16µM*	-1%
C(=Nc1cnc2ccccc2c1)c1ccc2ccccc2n1	4%[11.4 µM]	.	1%[11.4 µM]	2%[11.4 µM]	8%[11.4 µM]	2%[11.4 µM]
Cc1ccc(-c2nc3cc(C)ccc3o2)cc1	7%	.	8%	0.4µM*	4%	4%
CCN(CC)C(=O)CSC1=C(C#N)C(c2cccs2)C=C(C)N1 (stereo not drawn)	.	>26	.	2%[25.5 µM]	.	.
COc1ccccc1CCn1c(=O)cnc2cncnc21	-6%	.	?	1%[11.4 µM]	?	5%
O=C(NCc1ccncc1)C12CC3CC(CC(C3)C1)C2	4%	>57	8%	-3%	-24%	-26%
Clc1ccccc1-c1nc(NC2CCNCC2)c2ccccc2n1	-19%	.	2%	2%[2.29 µM]	-5%	-8%
CCOC(=O)c1oc2ccccc2c1NC(=O)C1CCCCC1	2%	>57	?	0%	16µM*	4%
COc1ccc2[nH]cc(CCNc3cc(-c4ccccc4C(F)(F)F)ncn3)c2c1	-10%	.	0%	1%[2.29 µM]	-8%	16µM*
CCOC(=O)c1sc2nc3c(cc2c1N)COC(C)(C)C3	-18%	i	-25%	20µM*	-10%	3%
C=CCOC(=O)C(C#N)c1nc2ccccc2nc1N1CCCC1 (stereo not drawn)	16µM*	>57	9%	1%	17%	-17%
O=C(O)c1cc2c(ccc3ccccc32)o1	.	.	?	.	?	-2%
COc1ccc(NC(=O)N2CCC3(CC2)CCN(S(=O)(=O)c2ccccc2)CC3)cc1	-2%	.	3%	-2%[11.4 µM]	-7%	-1%
Cc1ccc(C(=O)CSc2n[nH]c(-c3ccco3)n2)cc1C	5%[11.4 µM]	.	11%[11.4 µM]	0%	25%[11.4 µM]	-11%[11.4 µM]
COc1ccccc1-n1c(SC)nc(O)cc1=O	-2%	.	?	2%	32µM*	0%
COC(=O)c1ccc(C(NC(=O)OCc2ccccc2)/C(=C/[C@@H](C)C(=O)NCc2nc3ccccc3s2)c2cccnc2)cc1 (stereo partly drawn)	16%	.	18%	.	14%	-12%
COc1cc2c(cc1NC(=O)CC1SC(N3CCCC3)=NC1=O)oc1ccccc12 (stereo not drawn)	108%	.	-5%	-3%	-5%	-17%
CCOC(=O)CC(=O)CSc1nc2c(cc1C#N)CCCCCC2	.	>26	.	-13%[25.5 µM]	.	.
CCOc1ncccc1C(=O)OCc1ccc(C(=O)OC)o1	-17%	>57	6%	0%	14%	-4%
CCOC(=O)C1=C(N)n2c(s/c(=C/c3ccco3)c2=O)=C(C(=O)OC)C1c1ccco1 (stereo not drawn)	3.2µM*	>57	0%	-1%	10%	-28%
C/C(N)=C(/C#N)C(=O)CSc1nnc(SCc2ccc(Cl)cc2)s1	19%	>57	?	-6%	32µM*	8%
O=C(O)c1cc(NCc2cccs2)ccc1N1CCOCC1	-5%	>57	2%	2%	7%	2%
Cc1ccc(C)c(-n2c(SCC(=O)Nc3nonc3C)nnc2-c2ccoc2C)c1	13%	>57	?	1%	25µM*	-11%
SMILES	Tau filament bind	Bst PK mod	TSHR ag	Luciferase inh	HEK293 cAMP cs	ALOX15 inhib
COc1ccc(NC(=O)C2CCCNC2)cc1OCC(C)C (stereo not drawn)	25µM*	.	6%	1%	5%	?
COc1ccccc1-c1cncnc1Nc1ccccc1	-5%	.	16%	1%[2.29 µM]	15%	25µM*
CC[N+](C)(CC)CCN1C(=O)c2ccccc2S1(=O)=O	-8%[11.4 µM]	.	-1%[11.4 µM]	1%[11.4 µM]	-3%[11.4 µM]	2%[11.4 µM]
Nc1ncnc2c1nc(-c1ccccc1)n2[C@H]1O[C@@H](CO)[C@@H](O)[C@H]1O	5%[11.4 µM]	.	6%[11.4 µM]	1%[11.4 µM]	-4%[11.4 µM]	-7%[11.4 µM]
O=C(Nc1ncc(C(F)(F)F)cc1Cl)C1COc2ccccc2O1 (stereo not drawn)	-3%	>57	7%	-1%	10%	3%
CC1(C)OC(C(O)(c2cc(F)c(F)c(F)c2)c2cc(F)c(F)c(F)c2)C(C(O)(c2cc(F)c(F)c(F)c2)c2cc(F)c(F)c(F)c2)O1 (stereo not drawn)	.	.	10%[11.4 µM]	.	6%[11.4 µM]	-2%[11.4 µM]
CCN(CC)CCCC(C)n1c(-c2ccccc2)nc2c(NC3CCCCC3)nc(C)nc21 (stereo not drawn)	31%	.	?	.	?	-28%
[N-]=[N+]=N[C@@H]1[C@H](O)[C@H](CO)O[C@@H]1n1cnc2c(N)ncnc21	-4%[11.4 µM]	.	0%[11.4 µM]	4%[11.4 µM]	0%[11.4 µM]	0%[11.4 µM]
Cc1ccc(S(=O)(=O)c2cc3c(=O)n4ccccc4nc3n(Cc3ccco3)c2=N)cc1C	i	>57	0%	1%	-3%	32µM*
CCCn1c(=O)c2ccccc2n2c(SCCOc3ccc(Cl)cc3)nnc12	4%	>57	?	-15%	25µM*	-4%
O=C(NC1=NCCS1)C1COc2ccccc2O1 (stereo not drawn)	-4%	4.3*	-11%	2µM*	-6%	-7%
CCOc1ccc(NC(=O)c2ccncc2)cc1	4%	.	22%	-10%	14%	5%
CC(C)C[C@@H](CC(=O)N[C@H](CC(=O)N[C@@H]1CCNC[C@H]1C(=O)N[C@H](CC(=O)N[C@@H](CCC(=O)O)CC(=O)O)Cc1ccccc1)C(C)C)NC(=O)[C@@H]1CCCC[C@H]1N	1%	.	.	.	-1%	.
O=C1OCc2cc(NC(=O)C3COc4ccccc4O3)ccc21 (stereo not drawn)	-4%	.	6%	-4%	1%	-6%
O=C(CSc1nnc(COc2cccc3cccnc23)o1)c1ccc(F)cc1	20%	10*	20%	-1%	22%	-7%
O=C(O)/C=C\c1cnc[nH]1	-8%	.	?	0%	?	7%
Cc1ccc(N2C(=O)c3oc4ccccc4c(=O)c3C2c2cccc(O)c2)nc1 (stereo not drawn)	25µM*	.	-41%	0%	-11%	?
Cc1ccc2nc(NC(=O)c3cccs3)sc2c1	139%	4.2*	-8%[11.4 µM]	2µM*	12%	-12%
Nc1nc(Nc2ccccc2)nc2ccccc12	56%	5.5*	?	6.3µM*	-94%	?
CCCn1c(C)nc2c(NCC(C)(C)CN(C)C)nc(C)nc21	12%	.	10%	.	4%	1%
Cc1nnc(SCCN2CCOCC2)n1C	-5%	>57	8%	1%	5%	-4%
COc1ccc2c(=O)c(-c3nc(C)cs3)coc2c1	.	4.1*	.	2µM*	.	.
O=C(c1ccccc1/S(=N/S(=O)(=O)c1ccccc1)N1CCOCC1)N1CCOCC1 (stereo not drawn)	3%	>57	1%	0%	10%	8%
